Our source for the binding signal values is PMC10812921, “Transcriptional Coactivator BOB1 (OBF1, OCA-B) Modulates the Specificity of DNA Recognition by the POU-Domain Factors OCT1 and OCT2 in a Monomeric Configuration”.

The target in one experiment is POU1 (OCT1 POU domain);BOB1 (OBF1, OCA-B) (human;human, UniProt P14859;Q16633 260-458;1-256, |). As to the kind of experiment: EMSA-SELEX-seq; with BOB1 (ternary complex band); 20 mM Tris-HCl pH 7.6, 140 mM NaCl, 10% glycerol, 0.5 mM EDTA, 0.05% Triton X-100, 0.1 mg/mL BSA, 0.1 mg/mL poly(dI-dC), 5 mM DTT, room temperature, 20 min; high values mean tight binding. The following applies: protein: recombinant;recombinant; copies: 1;1; dsDNA, one strand shown. Summed up: (§1)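 After expression in E. coli BL21, tagged POU-domain proteins were purified under denaturing conditions and then renatured. Each binding reaction held 30 ng protein and 300 ng of a PCR-amplified double-stranded random 35-nt library in 20 μL Tris–HCl pH 7.6 binding buffer, with or without 28 ng coactivator protein, for 20 min at RT. Bands holding complexes were cut from native 6% PAGE, eluted and PCR-amplified across four rounds, and the output was Illumina-sequenced. The value given for binding preference is the share, in percent, of sequenced 8-mers fitting a motif pattern.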
Background: A gel shift assay detects complexes by their altered migration in electrophoresis.
As for AAACAAAA, the binding signal was 0.256 % of ANNNNAAN 8-mers.
On the same count and under the same terms, for AACGGAAA the value was 0.0741 % of ANNNNAAN 8-mers.
As to ACGCTAAA, the binding signal is 0.0281 % of ANNNNAAN 8-mers.
The same measure, in the same setting: as for AACGTAAT, the figure is 0.0546 % of ANNNNAAN 8-mers.
With ATGACAAT, the binding signal is 0.0453 % of ANNNNAAN 8-mers.
For the sequence ACGGCAAG, the binding signal is 0.0211 % of ANNNNAAN 8-mers.
As to AAGCGAAT, the binding signal is 0.0531 % of ANNNNAAN 8-mers.
For AGCACAAG, the binding signal is 0.0183 % of ANNNNAAN 8-mers.
Regarding ACAAAAAT, the binding signal was 0.114 % of ANNNNAAN 8-mers.
ACATGAAA: the binding signal is 0.0823 % of ANNNNAAN 8-mers.
Same read-out and setting: for ATTCCAAC the value was 0.0269 % of ANNNNAAN 8-mers; for AGCGGAAA, 0.0324 % of ANNNNAAN 8-mers; for ACGGGAAA, 0.0496 % of ANNNNAAN 8-mers.
On the same count and under the same terms, for AGGTCAAA the value was 0.0632 % of ANNNNAAN 8-mers.
Regarding ACCCTAAG, the binding signal was 0.0133 % of ANNNNAAN 8-mers.
Still for that read-out and setting: as for AAGTTAAA, the figure is 0.0901 % of ANNNNAAN 8-mers; as for ATTACAAT, 0.0847 % of ANNNNAAN 8-mers.
Turning to ACCAAAAA, the binding signal is 0.0425 % of ANNNNAAN 8-mers.
For the sequence AGTAGAAA, the binding signal is 0.0464 % of ANNNNAAN 8-mers.
Turning to AACATAAT, the binding signal was 0.0515 % of ANNNNAAN 8-mers.
On the same count and under the same terms, for AGTGTAAG the value was 0.0406 % of ANNNNAAN 8-mers.
ACCCGAAA: the binding signal is 0.0168 % of ANNNNAAN 8-mers.
For ACACGAAT, the binding signal is 0.0379 % of ANNNNAAN 8-mers.
As for AGCGGAAC, the binding signal was 0.0129 % of ANNNNAAN 8-mers.
The same measure, in the same setting: as for AATAGAAC, the figure is 0.0382 % of ANNNNAAN 8-mers.
Same read-out and setting: for AGTAAAAC the value was 0.0663 % of ANNNNAAN 8-mers; for AGCTCAAA, 0.0242 % of ANNNNAAN 8-mers; for AAAGGAAC, 0.0476 % of ANNNNAAN 8-mers.
Regarding AGGGTAAA, the binding signal was 0.0679 % of ANNNNAAN 8-mers.
Take AAGGAAAA: the binding signal was 0.17 % of ANNNNAAN 8-mers.
As for ATAGGAAC, the binding signal is 0.0375 % of ANNNNAAN 8-mers.
The same measure, in the same setting: for ACGCGAAG the value was 0.0168 % of ANNNNAAN 8-mers; for AAGGCAAT, 0.057 % of ANNNNAAN 8-mers; for ACGTTAAG, 0.039 % of ANNNNAAN 8-mers.
Take AAAATAAC: the binding signal is 0.0816 % of ANNNNAAN 8-mers.
On the same count and under the same terms, as for ACTTGAAT, the figure is 0.0613 % of ANNNNAAN 8-mers; as for ACTCAAAA, 0.046 % of ANNNNAAN 8-mers.
In the case of ACCTGAAT, the binding signal is 0.0359 % of ANNNNAAN 8-mers.
On to ACCCTAAT, for which the binding signal is 0.0273 % of ANNNNAAN 8-mers.

The target in the next experiment is T1, POU2 (OCT2 POU domain);BOB1 (OBF1, OCA-B) (human;human, UniProt P09086;Q16633 175-386;1-256, |).
T1 sequence 1: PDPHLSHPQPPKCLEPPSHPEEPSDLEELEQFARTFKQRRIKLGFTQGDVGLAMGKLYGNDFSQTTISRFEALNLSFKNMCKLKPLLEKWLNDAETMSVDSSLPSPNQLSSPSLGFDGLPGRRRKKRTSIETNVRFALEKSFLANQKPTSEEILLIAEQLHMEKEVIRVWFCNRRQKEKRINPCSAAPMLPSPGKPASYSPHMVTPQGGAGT
T1 sequence 2: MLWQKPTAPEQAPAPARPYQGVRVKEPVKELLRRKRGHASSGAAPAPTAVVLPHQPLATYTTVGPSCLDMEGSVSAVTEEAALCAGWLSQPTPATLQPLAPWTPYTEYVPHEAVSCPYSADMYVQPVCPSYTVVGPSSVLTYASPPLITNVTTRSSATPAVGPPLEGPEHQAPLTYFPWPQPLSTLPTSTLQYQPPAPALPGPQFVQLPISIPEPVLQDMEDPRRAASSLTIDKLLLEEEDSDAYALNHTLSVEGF
The experiment is described as above. As to conditions: protein: recombinant;recombinant; copies: 1;1; dsDNA, one strand shown. In short, it runs like this: as §1
Consider AAACAAAA, for which the binding signal was 0.14 % of ANNNNAAN 8-mers.
Take AACGGAAA: the binding signal was 0.0561 % of ANNNNAAN 8-mers.
The same measure, in the same setting: as for ACGCTAAA, the figure is 0.0322 % of ANNNNAAN 8-mers.
The same measure, in the same setting: as for AACGTAAT, the figure is 0.071 % of ANNNNAAN 8-mers; as for ATGACAAT, 0.0471 % of ANNNNAAN 8-mers.
Take ACGGCAAG: the binding signal is 0.0239 % of ANNNNAAN 8-mers.
With AAGCGAAT, the binding signal was 0.0429 % of ANNNNAAN 8-mers.
Consider AGCACAAG, for which the binding signal is 0.0124 % of ANNNNAAN 8-mers.
ACAAAAAT: the binding signal was 0.0768 % of ANNNNAAN 8-mers.
For the sequence ACATGAAA, the binding signal is 0.0619 % of ANNNNAAN 8-mers.
ATTCCAAC: the binding signal is 0.0223 % of ANNNNAAN 8-mers.
In the case of AGCGGAAA, the binding signal was 0.033 % of ANNNNAAN 8-mers.
Take ACGGGAAA: the binding signal is 0.0586 % of ANNNNAAN 8-mers.
AGGTCAAA: the binding signal was 0.0421 % of ANNNNAAN 8-mers.
In the case of ACCCTAAG, the binding signal is 0.0107 % of ANNNNAAN 8-mers.
For AAGTTAAA, the binding signal is 0.071 % of ANNNNAAN 8-mers.
As to ATTACAAT, the binding signal was 0.0966 % of ANNNNAAN 8-mers.
Regarding ACCAAAAA, the binding signal is 0.0256 % of ANNNNAAN 8-mers.
Same read-out and setting: as for AGTAGAAA, the figure is 0.052 % of ANNNNAAN 8-mers; as for AACATAAT, 0.071 % of ANNNNAAN 8-mers.
The same measure, in the same setting: for AGTGTAAG the value was 0.0421 % of ANNNNAAN 8-mers.
Consider ACCCGAAA, for which the binding signal is 0.014 % of ANNNNAAN 8-mers.
Still for that read-out and setting: for ACACGAAT the value was 0.0438 % of ANNNNAAN 8-mers.
AGCGGAAC: the binding signal is 0.0157 % of ANNNNAAN 8-mers.
On the same count and under the same terms, as for AATAGAAC, the figure is 0.0462 % of ANNNNAAN 8-mers; as for AGTAAAAC, 0.0454 % of ANNNNAAN 8-mers.
As for AGCTCAAA, the binding signal was 0.0264 % of ANNNNAAN 8-mers.
For AAAGGAAC, the binding signal was 0.0371 % of ANNNNAAN 8-mers.
On the same count and under the same terms, for AGGGTAAA the value was 0.0966 % of ANNNNAAN 8-mers; for AAGGAAAA, 0.0999 % of ANNNNAAN 8-mers.
Still for that read-out and setting: for ATAGGAAC the value was 0.0545 % of ANNNNAAN 8-mers; for ACGCGAAG, 0.0239 % of ANNNNAAN 8-mers; for AAGGCAAT, 0.0495 % of ANNNNAAN 8-mers.
As to ACGTTAAG, the binding signal was 0.0405 % of ANNNNAAN 8-mers.
For the sequence AAAATAAC, the binding signal was 0.0735 % of ANNNNAAN 8-mers.
ACTTGAAT: the binding signal was 0.071 % of ANNNNAAN 8-mers.
For the sequence ACTCAAAA, the binding signal is 0.0363 % of ANNNNAAN 8-mers.
On the same count and under the same terms, as for ACCTGAAT, the figure is 0.0438 % of ANNNNAAN 8-mers.
With ACCCTAAT, the binding signal was 0.0223 % of ANNNNAAN 8-mers.
